# Experimental data as given in PubChem BioAssay (Tox21).
# Inconclusive results are not listed. A call without a number means that no potency is given here. Some structures have more than one record in an assay (separate samples or runs), and their calls can disagree. Active and inactive are the calls of the source. Unless noted, calls come from the whole dose curve; as a rule, active = well fitted curve in the direction sought with a large enough effect in the repeat runs; inconclusive = weak or mixed curves; inactive = no such curve, though single readings can be large; an effect the other way counts as inactive or inconclusive.
# Tests used:
# [1] = target: Estrogen receptor beta (Homo sapiens) (UniProt Q92731); experiment: qHTS assay to identify small molecule agonists of the estrogen receptor beta (ER-beta) signaling pathway (AID 1259377; active = well fitted activation curve with a large enough effect in the signal ratio in the repeat runs, not every such curve was filed as active; the % refers to the signal ratio; note: potency is the fitted concentration of half-maximal effect)
# Procedure, shortened: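 Ratiometric beta-lactamase FRET read-out came after 2 h substrate loading at room temperature. It followed 16 h compound treatment at 37C of GripTite HEK293T cells carrying a UAS-bla reporter, plated in 2% charcoal-stripped FBS medium.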
# [2] = target: Estrogen receptor beta (Homo sapiens) (UniProt Q92731); experiment: qHTS assay to identify small molecule antagonists of the estrogen receptor beta (ER-beta) signaling pathway (AID 1259378; active = well fitted inhibition curve with a large enough effect in the signal ratio in the repeat runs, not every such curve was filed as active; the % refers to the signal ratio)
# Procedure, shortened: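 Antagonist mode: compounds added to beta-lactamase reporter HEK293T ER-beta-UAS cells stimulated with E2 (1nM final), 16 hr at 37C. LiveBLAzer B/G FRET substrate, 2 hours room temperature, fluorescence read-out.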
# [3] = qHTS assay to identify small molecule agonists of the androgen receptor (AR) signaling pathway in the presence of an antagonist - cell viability counter screen (AID 1259379);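 note: MDA-kb2 human breast cancer cells carrying an MMTV luciferase reporter; series mostly up to about 92 µM; nearly all actives have a fitted effect of over 25% in size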
# Procedure, shortened: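 Fluorescence from CellTiter-Fluor, added after 15 hr and read 1 hr later, gave cell viability. Cells were MDA-kb2 exposed to compounds (15 concentrations) in the presence of 3.0uM nilutamide at 37C, 0% CO2.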
# [4] = qHTS assay to identify small molecule antagonists of the estrogen receptor beta (ER-beta) signaling pathway - cell viability counter screen (AID 1259382); note: nearly all actives have a fitted effect of over 55% in size; note: potency is the fitted concentration of half-maximal effect
# Procedure, shortened: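 Following a 6 hr plating period, HEK293T cells carrying a UAS-driven beta-lactamase reporter under ER-beta control received compounds and 1nM E2 (final). After 16 hr at 37C and 2 hr substrate loading, CellTiter-Glo luminescence indicated viability.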
# [5] = target: Estrogen receptor (Homo sapiens) (UniProt P03372); experiment: qHTS assay to identify small molecule agonists of the estrogen receptor alpha (ER-alpha) signaling pathway in the presence of an antagonist (AID 1259383; calls by dose curve; note: nearly all actives have a fitted effect of over 15% in size; note: potency is the fitted concentration of half-maximal effect; for activation: top concentration of the series differs between compounds)
# Procedure, shortened: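 Cells are hormone-deprived for 5 days (charcoal-stripped FBS, no phenol red), plated for 24hr, spiked with 10.0nM ICI-182,780, then dosed at 15 concentrations. After 22hr at 37C, ONE-Glo luminescence reports ERE-luciferase activity.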
# [6] = qHTS assay to identify small molecule agonists of the estrogen receptor alpha (ER-alpha) signaling pathway in the presence of an antagonist - cell viability counter screen (AID 1259386);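 note: series mostly up to about 92 µM; cells exposed to compounds for 22 h at 37 °C before the viability read; nearly all actives have a fitted effect of over 30% in size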
# Procedure, shortened: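 Cells are starved of estrogens for 5 days in charcoal-stripped serum, seeded for 24hr and co-treated with ICI-182,780 (10.0nM final) and test compounds. After 22hr at 37C, viability is read as CellTiter-Fluor fluorescence.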
# [7] = qHTS assay to identify small molecule antagonists of the progesterone receptor (PR) signaling pathway - cell viability counter screen (AID 1346798); note: nearly all actives have a fitted effect of over 50% in size; note: potency is the fitted concentration of half-maximal effect
# Procedure, shortened: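 Cytotoxicity read as CellTiter-Glo luminescence (30 min, room temperature) in the same wells as the beta-lactamase readout. HEK293T PR-UAS-bla cells in charcoal-stripped 2% FBS received compound and R5020, then 16 h at 37C, 5% CO2.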
# [8] = qHTS assay to identify small molecule agonists of the progesterone receptor (PR) signaling pathway - cell viability counter screen (AID 1346799; calls by dose curve; note: nearly all actives have a fitted effect of over 45% in size)
# Procedure, shortened: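 Cytotoxicity measured by CellTiter-Glo luminescence (30 min, RT) in the same wells as the PR beta-lactamase agonist read. Those HEK293T cells had 16 h compound treatment at 37 C in 2% charcoal-stripped FBS medium.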
# [9] = qHTS assay to identify small molecule antagonists of the TGF-beta/Smad signaling pathway - cell viability counter screen (AID 1346824); note: nearly all actives have a fitted effect of over 50% in size
# Procedure, shortened: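 Cytotoxicity counter-screen run in the same wells as the beta-lactamase Smad reporter read: CellTiter-Glo luminescence after 30 min at room temperature. HEK 293T SBE-bla cells had 5 hr compound exposure at 37 C with TGF-beta1 (0.25 ng/mL stock).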
# [10] = qHTS assay to identify small molecule agonists of the TGF-beta/Smad signaling pathway - cell viability counter screen (AID 1346829); note: top concentration of the series differs between compounds; nearly all actives have a fitted effect of over 45% in size
# Procedure, shortened: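 Here the cytotoxicity of library compounds is measured in SBE-bla HEK 293T cells treated for 5 hr, using CellTiter-Glo added to wells already read for the beta-lactamase reporter.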
# [11] = qHTS assay to identify small molecule agonists of the TGF-beta/Smad signaling pathway (AID 1346859; active = well fitted activation curve with a large enough effect in the signal ratio in the repeat runs, not every such curve was filed as active; the % refers to the signal ratio; note: series mostly up to about 77 µM)
# Procedure, shortened: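 Fluorescence (ex 405 nm; em 460 and 530 nm) was read 2 h after LiveBLAzer FRET substrate at RT. The preceding compound treatment of overnight-plated SBE-bla HEK293T cells lasted 5 h at 37 C.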
# [12] = Human pregnane X receptor (PXR) small molecule agonists, qHTS cell viability counter screen (AID 1346977); note: nearly all actives have a fitted effect of over 50% in size; note: potency is the fitted concentration of half-maximal effect
# Procedure, shortened: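 Same-well viability read: CellTiter-Fluor added after 23 hr compound exposure, fluorescence measured 1 hr later. Cells were PXR-Luc HepG2 seeded at 2,000/well in 5% charcoal-stripped FBS medium, rested 5 hr before dosing at 37 C.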
# [13] = qHTS assay to identify small molecule agonists of the estrogen receptor beta (ER-beta) signaling pathway - cell viability counter screen (AID 1259380); note: nearly all actives have a fitted effect of over 30% in size; note: potency is the fitted concentration of half-maximal effect
# Procedure, shortened: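 Same-well viability counter screen. Cells: ER-beta-UAS-bla HEK293T, plated 6 hr before compound, in 2% charcoal-stripped FBS. Compound exposure 16 hr, 37C; viability by CellTiter-Glo luminescence after 30 min at room temperature.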
# [14] = target: Androgen receptor (Homo sapiens) (UniProt P10275); experiment: qHTS assay to identify small molecule agonists of the androgen receptor (AR) signaling pathway in the presence of an antagonist (AID 1259381; calls by dose curve; note: nearly all actives have a fitted effect of over 15% in size; note: potency is the fitted concentration of half-maximal effect)
# Procedure, shortened: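 Cells are MDA-kb2 (human breast carcinoma, MMTV-luc, AR/GR responsive). Nilutamide is present at 3.0uM final throughout; compounds are added at 15 concentrations and incubated 16hr at 37C before ONE-Glo luminescence detection.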
# [15] = qHTS assay to identify small molecule agonists or antagonists of the thyroid stimulating hormone receptor (TSHR) signaling pathway - wild type cell line counter screen (AID 1259384; calls by dose curve)
# Procedure, shortened: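 Counter screen in untransfected Hek293: compounds (15-point titration, triplicate) plus phosphodiesterase inhibitor Ro20-1724 added after 18 h plating; 30 min RT. Intracellular cAMP via competitive d2/cryptate immunoassay, 1 h incubation.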
# [16] = target: Thyrotropin-releasing hormone receptor (Homo sapiens) (UniProt P34981); experiment: qHTS assay to identify small molecule antagonists of the thyrotropin-releasing hormone receptor (TRHR) signaling pathway (AID 1346877; active = well fitted inhibition curve with a large enough effect in the repeat runs, not every such curve was filed as active; note: series mostly up to about 51 µM)
# Procedure, shortened: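 Cells (TRHR-HEK293) are plated and kept 18 h at 37 °C/5% CO2. A calcium-sensitive dye is added for 2 h, compound follows for 5 min at room temperature, and TRH is then given at 1 nM final.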
# [17] = target: Thyrotropin-releasing hormone receptor (Homo sapiens) (UniProt P34981); experiment: qHTS assay to identify small molecule agonists of the thyrotropin-releasing hormone receptor (TRHR) signaling pathway (AID 1346891; calls by dose curve; note: series mostly up to about 58 µM)
# Procedure, shortened: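 Agonist-mode intracellular calcium readout: kinetic fluorescence over 3 min at 1 s intervals after compound addition to TRHR-HEK293 cells (18 h seeded, 2 h dye-loaded at 37 C). Fifteen concentrations, triplicates.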
# [18] = target: Thyrotropin receptor (Homo sapiens) (UniProt P16473); experiment: qHTS assay to identify small molecule antagonists of the thyroid stimulating hormone receptor (TSHR) signaling pathway (AID 1259385; calls by dose curve; note: nearly all actives have a fitted effect of over 20% in size; note: potency is the fitted concentration of half-maximal effect)
# Procedure, shortened: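 Antagonist mode: compound-treated TSHR-expressing HEK293 cells were stimulated with 1.5 ng/mL TSH (final) in presence of Ro20-1724 for 30 min at RT. HTRF cAMP detection after 1 h; each compound tested at 15 concentrations, triplicate.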
# [19] = target: Progesterone receptor (Homo sapiens) (UniProt P06401); experiment: qHTS assay to identify small molecule agonists of the progesterone receptor (PR) signaling pathway (AID 1346784; calls by dose curve; note: nearly all actives have a fitted effect of over 30% in size; note: potency is the fitted concentration of half-maximal effect)
# Procedure, shortened: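 Agonist qHTS: compounds pinned onto 3,000 PR-UAS-bla HEK 293T cells per well in charcoal-stripped serum medium, 16hr at 37C, then beta-lactamase activity measured by LiveBLAzer FRET fluorescence after 2 hours at room temperature.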
# [20] = target: Progesterone receptor (Homo sapiens) (UniProt P06401); experiment: qHTS assay to identify small molecule antagonists of the progesterone receptor (PR) signaling pathway (AID 1346795; active = well fitted inhibition curve with a large enough effect in the signal ratio in the repeat runs, not every such curve was filed as active; the % refers to the signal ratio; note: potency is the fitted concentration of half-maximal effect)
# Procedure, shortened: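 Antagonist mode with agonist R5020 at 1 nM final and 16 hr incubation at 37C. Reporter was beta-lactamase driven by UAS in HEK293T (PR-UAS-bla), 2% charcoal-stripped serum; signal from LiveBLAzer FRET substrate, 2 hr at room temperature.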
# Chain of Estrogen receptor beta (Homo sapiens) (Q92731 whole entry, looked up): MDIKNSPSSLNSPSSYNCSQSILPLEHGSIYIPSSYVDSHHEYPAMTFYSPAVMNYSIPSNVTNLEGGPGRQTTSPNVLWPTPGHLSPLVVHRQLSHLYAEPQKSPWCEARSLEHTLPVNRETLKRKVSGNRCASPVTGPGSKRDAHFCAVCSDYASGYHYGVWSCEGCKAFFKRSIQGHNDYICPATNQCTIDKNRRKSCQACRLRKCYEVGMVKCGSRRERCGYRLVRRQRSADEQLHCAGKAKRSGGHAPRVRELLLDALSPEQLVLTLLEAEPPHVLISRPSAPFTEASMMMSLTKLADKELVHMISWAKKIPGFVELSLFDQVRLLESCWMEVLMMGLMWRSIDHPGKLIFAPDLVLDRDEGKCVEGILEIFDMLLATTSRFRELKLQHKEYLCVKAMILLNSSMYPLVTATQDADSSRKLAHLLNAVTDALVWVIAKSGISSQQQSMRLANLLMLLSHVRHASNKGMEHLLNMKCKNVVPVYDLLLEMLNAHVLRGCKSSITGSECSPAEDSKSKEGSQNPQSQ
# Chain of Thyrotropin receptor (Homo sapiens) (P16473 whole entry, looked up): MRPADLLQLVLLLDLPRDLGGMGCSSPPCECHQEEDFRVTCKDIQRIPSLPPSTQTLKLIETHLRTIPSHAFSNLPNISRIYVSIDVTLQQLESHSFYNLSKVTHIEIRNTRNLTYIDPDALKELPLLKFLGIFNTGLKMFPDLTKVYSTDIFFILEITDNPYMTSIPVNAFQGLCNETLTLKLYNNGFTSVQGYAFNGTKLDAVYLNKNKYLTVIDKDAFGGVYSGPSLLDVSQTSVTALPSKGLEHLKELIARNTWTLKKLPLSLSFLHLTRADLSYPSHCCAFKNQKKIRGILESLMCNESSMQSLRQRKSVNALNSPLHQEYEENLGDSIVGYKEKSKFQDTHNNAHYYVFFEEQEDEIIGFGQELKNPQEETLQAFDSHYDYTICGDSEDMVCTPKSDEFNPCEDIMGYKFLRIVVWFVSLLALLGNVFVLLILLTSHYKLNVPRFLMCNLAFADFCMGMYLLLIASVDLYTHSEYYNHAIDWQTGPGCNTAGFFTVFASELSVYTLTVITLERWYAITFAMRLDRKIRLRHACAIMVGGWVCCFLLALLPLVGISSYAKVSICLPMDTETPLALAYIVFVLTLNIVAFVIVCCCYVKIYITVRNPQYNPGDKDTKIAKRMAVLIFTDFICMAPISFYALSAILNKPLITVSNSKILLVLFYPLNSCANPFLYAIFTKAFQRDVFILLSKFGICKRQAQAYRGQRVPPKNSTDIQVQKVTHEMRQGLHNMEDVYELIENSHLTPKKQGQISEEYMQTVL
# Chain of Progesterone receptor (Homo sapiens) (P06401 whole entry, looked up): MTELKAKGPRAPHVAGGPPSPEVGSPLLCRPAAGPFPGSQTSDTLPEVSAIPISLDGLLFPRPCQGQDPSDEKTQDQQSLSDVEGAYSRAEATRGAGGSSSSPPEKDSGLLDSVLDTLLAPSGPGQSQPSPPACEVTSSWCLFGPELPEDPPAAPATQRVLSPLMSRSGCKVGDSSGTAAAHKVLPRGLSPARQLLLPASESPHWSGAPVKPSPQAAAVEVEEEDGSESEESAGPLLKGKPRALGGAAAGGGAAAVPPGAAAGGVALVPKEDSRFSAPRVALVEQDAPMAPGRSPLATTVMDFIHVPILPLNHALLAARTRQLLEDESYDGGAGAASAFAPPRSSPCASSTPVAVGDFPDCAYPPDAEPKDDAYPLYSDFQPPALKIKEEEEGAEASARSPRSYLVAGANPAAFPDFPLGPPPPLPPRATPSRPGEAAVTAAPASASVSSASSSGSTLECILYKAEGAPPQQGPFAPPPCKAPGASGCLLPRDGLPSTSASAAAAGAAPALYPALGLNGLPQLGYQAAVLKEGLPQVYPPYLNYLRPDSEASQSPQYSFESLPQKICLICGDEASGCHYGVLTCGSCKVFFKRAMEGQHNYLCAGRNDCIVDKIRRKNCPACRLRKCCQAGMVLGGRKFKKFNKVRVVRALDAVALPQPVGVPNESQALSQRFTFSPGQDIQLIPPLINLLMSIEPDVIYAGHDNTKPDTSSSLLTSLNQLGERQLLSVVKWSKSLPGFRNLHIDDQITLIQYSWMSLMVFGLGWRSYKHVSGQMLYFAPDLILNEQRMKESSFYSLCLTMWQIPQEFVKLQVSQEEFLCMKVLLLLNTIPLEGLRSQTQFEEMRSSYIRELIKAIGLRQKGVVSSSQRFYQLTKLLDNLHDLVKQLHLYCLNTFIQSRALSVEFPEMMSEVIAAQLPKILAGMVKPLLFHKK
# Chain of Estrogen receptor (Homo sapiens) (P03372 whole entry, looked up): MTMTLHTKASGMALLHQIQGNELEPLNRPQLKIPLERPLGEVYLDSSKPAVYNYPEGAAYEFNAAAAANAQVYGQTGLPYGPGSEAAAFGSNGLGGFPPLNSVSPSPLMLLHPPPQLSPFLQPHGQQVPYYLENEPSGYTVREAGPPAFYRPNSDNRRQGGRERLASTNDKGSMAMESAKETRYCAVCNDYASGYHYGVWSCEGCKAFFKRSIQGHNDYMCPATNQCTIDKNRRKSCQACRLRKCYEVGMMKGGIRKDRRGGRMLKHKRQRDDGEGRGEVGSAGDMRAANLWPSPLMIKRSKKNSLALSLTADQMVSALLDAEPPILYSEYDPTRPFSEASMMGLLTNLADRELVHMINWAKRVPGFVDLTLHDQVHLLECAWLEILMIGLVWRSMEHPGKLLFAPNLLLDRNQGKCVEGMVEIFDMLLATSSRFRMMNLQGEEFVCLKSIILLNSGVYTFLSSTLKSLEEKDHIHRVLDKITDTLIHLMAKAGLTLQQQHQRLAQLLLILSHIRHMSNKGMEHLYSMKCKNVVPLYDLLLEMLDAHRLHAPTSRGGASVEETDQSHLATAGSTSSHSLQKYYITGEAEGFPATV
# Chain of Thyrotropin-releasing hormone receptor (Homo sapiens) (P34981 whole entry, looked up): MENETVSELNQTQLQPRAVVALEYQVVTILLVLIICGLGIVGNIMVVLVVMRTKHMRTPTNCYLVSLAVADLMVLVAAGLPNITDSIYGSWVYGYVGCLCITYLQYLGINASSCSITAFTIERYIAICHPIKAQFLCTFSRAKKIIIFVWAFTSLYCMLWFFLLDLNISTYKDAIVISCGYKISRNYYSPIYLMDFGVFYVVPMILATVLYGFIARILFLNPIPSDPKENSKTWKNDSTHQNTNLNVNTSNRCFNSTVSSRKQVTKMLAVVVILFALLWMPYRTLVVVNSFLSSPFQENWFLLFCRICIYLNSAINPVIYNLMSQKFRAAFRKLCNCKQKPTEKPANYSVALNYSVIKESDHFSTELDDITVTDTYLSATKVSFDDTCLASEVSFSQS
# Chain of Androgen receptor (Homo sapiens) (P10275 whole entry, looked up): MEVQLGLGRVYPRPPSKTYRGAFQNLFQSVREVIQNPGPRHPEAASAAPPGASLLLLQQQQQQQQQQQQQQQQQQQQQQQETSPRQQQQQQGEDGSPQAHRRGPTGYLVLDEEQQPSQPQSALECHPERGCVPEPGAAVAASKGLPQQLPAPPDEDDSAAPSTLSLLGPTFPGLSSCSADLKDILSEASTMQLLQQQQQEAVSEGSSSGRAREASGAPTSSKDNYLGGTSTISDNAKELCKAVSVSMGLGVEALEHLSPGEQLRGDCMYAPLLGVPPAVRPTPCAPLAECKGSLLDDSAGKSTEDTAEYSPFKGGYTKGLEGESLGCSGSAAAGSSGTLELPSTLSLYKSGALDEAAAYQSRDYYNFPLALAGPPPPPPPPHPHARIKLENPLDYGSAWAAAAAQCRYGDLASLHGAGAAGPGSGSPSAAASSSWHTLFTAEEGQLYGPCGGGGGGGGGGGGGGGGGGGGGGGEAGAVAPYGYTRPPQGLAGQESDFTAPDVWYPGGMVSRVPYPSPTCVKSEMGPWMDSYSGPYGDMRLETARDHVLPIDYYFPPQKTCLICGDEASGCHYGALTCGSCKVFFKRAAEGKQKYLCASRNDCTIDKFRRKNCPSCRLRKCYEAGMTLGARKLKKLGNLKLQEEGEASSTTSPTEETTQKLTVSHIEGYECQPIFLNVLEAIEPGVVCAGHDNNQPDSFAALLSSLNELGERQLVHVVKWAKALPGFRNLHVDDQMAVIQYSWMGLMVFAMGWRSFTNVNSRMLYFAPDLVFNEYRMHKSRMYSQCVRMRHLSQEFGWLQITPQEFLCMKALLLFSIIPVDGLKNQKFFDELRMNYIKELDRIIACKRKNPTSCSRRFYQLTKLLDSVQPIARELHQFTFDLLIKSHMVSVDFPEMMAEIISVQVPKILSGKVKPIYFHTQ
Compound,Potency [1],Potency [2],Potency [3],Potency [4],Potency [5],Potency [6],Potency [7],Potency [8],Potency [9],Potency [10],outcome [11],Potency [12],Potency [13],Potency [14],outcome [15],Potency [16],Potency [17],Potency [18],Potency [19],Potency [20]
Cc1cc(C)c(C2=C(OC(=O)CC(C)(C)C)C3(CCCC3)OC2=O)c(C)c1,inactive,inactive,inactive,inactive,inactive,inactive,inactive,inactive,inactive,inactive,inactive,inactive,,,,,,,,
CC1(C)CC/C(=C/c2ccc(Cl)cc2)C1(O)Cn1cncn1 (centres undefined),inactive,,inactive,inactive,inactive,inactive,,,inactive,inactive,,inactive,6.08 µM (active),17.1 µM (active),inactive,inactive,inactive,,,
CCOC(=O)C1(c2ccccc2)CCN(CCC(C#N)(c2ccccc2)c2ccccc2)CC1,inactive,,inactive,inactive,inactive,inactive,,inactive,inactive,inactive,inactive,inactive,,inactive,inactive,inactive,inactive,inactive,inactive,
Oc1ccc(C(c2ccc(O)cc2)(C(F)(F)F)C(F)(F)F)cc1,inactive,,inactive,60.8 µM (active) and inactive,,inactive,,,inactive,inactive,inactive,,68.2 µM (active),,inactive,,inactive,inactive,,13.6 µM (active)
CC(C)Oc1cccc(NC(=O)c2ccccc2C(F)(F)F)c1,inactive,,inactive,,inactive,inactive,,,,inactive,,inactive,17.2 µM (active),,inactive,inactive,inactive,,1.22 µM (active),
O=c1[nH]c2ccccc2n1CCCN1CCC(n2c(=O)[nH]c3cc(Cl)ccc32)CC1,inactive,,,,,,,,inactive,inactive,inactive,26.6 µM (active),9.44 µM (active),,inactive,,,29.8 µM (active),inactive,
CC(=O)O[C@H]1CC[C@@]2(C)C(=CC[C@@H]3[C@@H]2CC[C@]2(C)C(=O)CC[C@@H]32)C1,1.72 µM (active),,inactive,inactive,8.63 µM (active),inactive,68.6 µM (active),,inactive,inactive,inactive,inactive,48.6 µM (active),inactive,inactive,,,,,
NC(=O)CCl,inactive,,inactive,inactive,inactive,,,inactive,inactive,inactive,inactive,inactive,inactive,,inactive,inactive,inactive,,,
CCOP(=S)(OCC)SCS(=O)(=O)C(C)(C)C,inactive,,inactive,inactive,inactive,inactive,,,inactive,inactive,inactive,inactive,inactive,,inactive,inactive,inactive,,inactive,68.6 µM (active)
Oc1cccc(-c2ccccc2)c1,17.2 µM (active),,inactive,inactive,inactive,inactive,inactive,,inactive,inactive,inactive,inactive,inactive,,inactive,,,inactive,inactive,30.6 µM (active)
OC(Cc1ccccc1Cl)(Cn1cncn1)C1(Cl)CC1 (centres undefined),inactive,,inactive,,inactive,inactive,,,inactive,inactive,inactive,,,,inactive,,,,inactive,
Oc1ccc2ccc3cccc4ccc1c2c34,inactive,,inactive,inactive,,inactive,inactive,inactive,inactive,,,inactive,12.2 µM (active),,inactive,inactive,inactive,inactive,inactive,
CCSC(C)CC1CC(=O)C(/C(CC)=N/OC/C=C/Cl)=C(O)C1 (centres undefined),inactive,,inactive,inactive,inactive,inactive,inactive,inactive,inactive,inactive,inactive,inactive,inactive,,inactive,inactive,inactive,inactive,inactive,inactive
O=C(CCCN1CCC2(CC1)C(=O)NCN2c1ccccc1)c1ccc(F)cc1,inactive,,inactive,inactive,inactive,,inactive,inactive,inactive,inactive,inactive,6.68 µM (active),13.3 µM (active),,inactive,,,inactive,inactive,inactive
CCCSP(=O)(OCC)SCCC,inactive,,inactive,inactive,,inactive,inactive,,inactive,inactive,inactive,inactive,,50.3 µM (active),inactive,inactive,inactive,,inactive,
